In PubChem BioAssay (NCATS):
Where “and” joins values, the source holds several entries; their conditions need not be identical. Equal values may be shown once. Records with an inconclusive call do not appear. A call without a number means that no potency is given here. Calls of active or inactive are those of the source. Calls follow the shape of the dose curve; as a rule, active = well fitted inhibition curve with a large enough effect; inconclusive = small, poorly fitted or top-dose-only effect; inactive = flat fitted curve, though single readings scatter.
Potency is read from the fitted curve at half-maximal effect.

These molecules were tested on astro (assay: Drug repurposing screens with cells derived from glioblastoma tumor samples (AID 1345199; also: nearly all actives have a fitted effect of over 40% in size)). Conditions: viability, ATP luminescence, 48 h; series mostly up to 45.9 µM.
Procedure, shortened: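 Four patient lines of CD133+ GBM neurospheres were screened at several concentrations; hits were retested in those lines plus three slower-growing GBM lines, using 48-hour treatment and ATP-based viability.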
With `C[N+]12CCC(CC1)C(OC(=O)C(O)(c1ccccc1)c1ccccc1)C2` (configuration not stated) the Potency was “inactive”. For `O=[N+]([O-])c1cccc(S(=O)(=O)NCCNS(=O)(=O)c2cccc([N+](=O)[O-])c2)c1`, the Potency was “inactive”. For `CN1CCN(CCC(=O)N2c3ccccc3Sc3ccc(C(F)(F)F)cc32)CC1`, the Potency was “inactive”. `NCCNC(=O)c1ccc(Cl)cn1` was tested, and the Potency was “inactive”. In the case of `CCCCNc1ccc(C(=O)OCCOCCOCCOCCOCCOCCOCCOCCOCCOC)cc1`, the Potency was “inactive”. With `NC1CCN(c2nc3c(cc2F)c(=O)c(C(=O)O)cn3-c2ccc(F)cc2F)C1` (configuration not stated) the Potency was “inactive”. With `CCc1cc(Cl)c(OC)c(C(=O)NC[C@@H]2CCCN2CC)c1O` the Potency was “inactive”. `Cc1nc(-c2ccc(Cl)cc2)oc1COC(C)(C)C(=O)O` was tested, and the Potency was “inactive”. With `Nc1nc(Cl)nc2c1ncn2[C@@H]1O[C@H](CO)[C@@H](O)[C@@H]1F` the Potency was 10 µM (active). In the case of `CCc1nn(CCCN2CCN(c3cccc(Cl)c3)CC2)c(=O)n1CCOc1ccccc1`, the Potency was 35.5 µM (active) and 25.1 µM (active). For `COc1cc(O)c(C(=O)c2ccccc2)cc1S(=O)(=O)O`, the Potency was “inactive”. With `CC(=O)Nc1ccc(OC(=O)c2ccccc2OC(C)=O)cc1` the Potency was “inactive”. With `CC(=O)OCC1=C(C(=O)O)N2C(=O)[C@@H](NC(=O)CSc3ccncc3)[C@H]2SC1` the Potency was “inactive”. `C=C1c2cccc(O)c2C(O)=C2C(=O)[C@]3(O)C(O)=C(C(N)=O)C(=O)[C@@H](N(C)C)[C@@H]3[C@@H](O)[C@H]12` was tested, and the Potency was “inactive”. In the case of `CC(O)Cn1cnc2c1c(=O)n(C)c(=O)n2C` (configuration not stated), the Potency was “inactive”. `C[C@]12CCC(=O)C=C1C=C[C@@H]1[C@@H]2CC[C@@]2(C)[C@H]1CC[C@@]21CCC(=O)O1` was tested, and the Potency was “inactive”. In the case of `Cc1cccc(C)c1NC(=O)CN1CCCC1`, the Potency was “inactive”. With `NC(N)=NCc1cccc(I)c1` the Potency was “inactive”. For `CCOc1ccccc1OCCN[C@H](C)Cc1ccc(OC)c(S(N)(=O)=O)c1`, the Potency was “inactive”. With `CC(C)Cn1cnc2c1c(=O)n(C)c(=O)n2C` the Potency was “inactive”. With `NS(=O)(=O)c1cc2c(cc1Cl)NC(CC1CCCC1)NS2(=O)=O` (configuration not stated) the Potency was “inactive”. For `CCN1CCCC(OC(=O)C(c2ccccc2)c2ccccc2)C1` (configuration not stated), the Potency was “inactive”. With `Cc1cc(C)cc(OCC2CNC(=O)O2)c1` (configuration not stated) the Potency was “inactive”. With `CCNC(=O)NCc1cccc(Cl)c1` the Potency was “inactive”. For `COP(=O)(OC)OC(c1ccc(Cl)cc1)P(=O)(OC)OC` (configuration not stated), the Potency was “inactive”. With `O=C1OC(CN2CCOCC2)CN1/N=C/c1ccc([N+](=O)[O-])o1` (configuration not stated) the Potency was “inactive”. In the case of `CN1CCN(c2c(F)cc3c(=O)c(C(=O)O)cn4c3c2SCC4)CC1`, the Potency was “inactive”. `CC(C)NCC(O)c1ccc2ccccc2c1` (configuration not stated) was tested, and the Potency was “inactive”. With `Cc1cccc(C)c1NC(=O)c1ccccc1C(=O)O` the Potency was “inactive”. In the case of `Cc1cc(NS(=O)(=O)c2ccc(N)cc2)nc(C)n1`, the Potency was “inactive”. In the case of `CN(C)CCOC(=O)C(c1ccccc1)C1(O)CCCC1` (configuration not stated), the Potency was “inactive”. In the case of `NS(=O)(=O)c1ccc(Cl)c(S(N)(=O)=O)c1`, the Potency was “inactive”. In the case of `COc1cc(NS(=O)(=O)c2ccc(N)cc2)ncn1`, the Potency was “inactive”. With `C[N+]1(CC2COC(c3ccccc3)(C3CCCCC3)O2)CCCCC1` (configuration not stated) the Potency was “inactive”. `C#C[C@]1(O)CC[C@H]2[C@@H]3CCC4=Cc5oncc5C[C@]4(C)[C@H]3CC[C@@]21C` was tested, and the Potency was “inactive”. `CCO[C@@H]1O[C@H](C(COCc2ccccc2)OCc2ccccc2)[C@H](OCc2ccccc2)[C@H]1O` (some centres not stated) was tested, and the Potency was “inactive”. In the case of `Nc1ccc(S(=O)(=O)NCc2ccccc2)cc1`, the Potency was “inactive”.
